Measurements reported in the OligoGym collection.

molecular target: LMO4; test: pooled miR-30 sensor sort-seq; sequence = guide strand; conditions: shRNA
Further: reference of the scale not given here.

Q: With TTGGTGTAACAGGACGTGCCGA as the sequence, how does the sensor-assay potency score (higher = more potent) read?
A: Its sensor-assay potency score (higher = more potent) is -0.708.

Q: With TAGTGAAACCGATCTCCCGGGA as the sequence, how does the sensor-assay potency score (higher = more potent) read?
A: Its sensor-assay potency score (higher = more potent) is -0.538.

Q: TAAACTGCCATTGATGTAGTGA was tested. Which sensor-assay potency score (higher = more potent) did it give?
A: Its sensor-assay potency score (higher = more potent) is 0.368.

Q: How did the sensor-assay potency score (higher = more potent) turn out when TCACTCGCAGGAATCGACTGTC was run?
A: Its sensor-assay potency score (higher = more potent) is 0.214.

Q: TAAGATGATACACATTGCCTTG was tested. Which sensor-assay potency score (higher = more potent) did it give?
A: The sensor-assay potency score (higher = more potent) was -0.884.

molecular target: LNPEP; test: as above; conditions: shRNA

Q: How did the sensor-assay potency score (higher = more potent) turn out when TTTTGTTCTTCTCTGCTTCAGA was run?
A: Its sensor-assay potency score (higher = more potent) is -0.123.

Q: For TAAATAACTACATACTGCCCAA, which sensor-assay potency score (higher = more potent) is on record?
A: The sensor-assay potency score (higher = more potent) was -0.52.

Q: TTTCTTGGCTTGAAACTGCTGA was tested. Which sensor-assay potency score (higher = more potent) did it give?
A: The sensor-assay potency score (higher = more potent) was 0.246.

Q: Which sensor-assay potency score (higher = more potent) does the source give for TACAGAAACAGCAACCACGATG here?
A: Its sensor-assay potency score (higher = more potent) is -0.798.

Q: For TTGAATAGATGCATAGCTGTGA, which sensor-assay potency score (higher = more potent) is on record?
A: The sensor-assay potency score (higher = more potent) was 0.497.

Q: TACTGTGTCAGTAACTTTCTGG was tested. Which sensor-assay potency score (higher = more potent) did it give?
A: The sensor-assay potency score (higher = more potent) was 0.276.

Q: How did the sensor-assay potency score (higher = more potent) turn out when TTTCTCATTACTTTCATCTGTG was run?
A: Its sensor-assay potency score (higher = more potent) is 0.22.

Q: Which sensor-assay potency score (higher = more potent) does the source give for TTCTCTTTGACAAAATCCCATG here?
A: Its sensor-assay potency score (higher = more potent) is -1.18.

Q: Which sensor-assay potency score (higher = more potent) does the source give for TTGTTGTATAAAAAGTTCCTTT here?
A: The sensor-assay potency score (higher = more potent) was -0.495.

Q: With TTCTGTACAAGCTTATTCCAGT as the sequence, how does the sensor-assay potency score (higher = more potent) read?
A: The sensor-assay potency score (higher = more potent) was -0.169.

Q: TTATAGATGAGGTCTGTCTGAA was tested. Which sensor-assay potency score (higher = more potent) did it give?
A: Its sensor-assay potency score (higher = more potent) is 0.0575.

Q: With TTGAATAATTTCTTCCTTCAGT as the sequence, how does the sensor-assay potency score (higher = more potent) read?
A: The sensor-assay potency score (higher = more potent) was -0.0999.

molecular target: LNX1; test: as above; conditions: shRNA

Q: TAGATGATCATACTTTTCCTGA was tested. Which sensor-assay potency score (higher = more potent) did it give?
A: The sensor-assay potency score (higher = more potent) was -0.507.

Q: How did the sensor-assay potency score (higher = more potent) turn out when TTTTTGGATATTTACCACCTTC was run?
A: The sensor-assay potency score (higher = more potent) was -0.64.

Q: With TTGAGAATCACATGAAAGCTGT as the sequence, how does the sensor-assay potency score (higher = more potent) read?
A: Its sensor-assay potency score (higher = more potent) is 0.307.

Q: How did the sensor-assay potency score (higher = more potent) turn out when TAGTTAGAGTAATTCTTCCTTT was run?
A: Its sensor-assay potency score (higher = more potent) is -0.396.

Q: For TTTATTCTTCCATCTCTGCTTA, which sensor-assay potency score (higher = more potent) is on record?
A: The sensor-assay potency score (higher = more potent) was 0.44.

Q: AAAGCTTTGAGTACTATCGAGG was tested. Which sensor-assay potency score (higher = more potent) did it give?
A: The sensor-assay potency score (higher = more potent) was -0.642.

Q: For TTGGATAATGATATGGACCAGT, which sensor-assay potency score (higher = more potent) is on record?
A: Its sensor-assay potency score (higher = more potent) is -0.0255.

Q: TTACAGTTATACAAGCACCGTG was tested. Which sensor-assay potency score (higher = more potent) did it give?
A: The sensor-assay potency score (higher = more potent) was -0.215.

Q: TAATACAATATCTTTACAGTTA was tested. Which sensor-assay potency score (higher = more potent) did it give?
A: Its sensor-assay potency score (higher = more potent) is -0.86.

Q: For TTCTTCGTAATACAATATCTTT, which sensor-assay potency score (higher = more potent) is on record?
A: The sensor-assay potency score (higher = more potent) was -1.2.

Q: TACAGTTATACAAGCACCGTGG was tested. Which sensor-assay potency score (higher = more potent) did it give?
A: Its sensor-assay potency score (higher = more potent) is -0.0834.

Q: For TTGAGTACTATCGAGGATGATG, which sensor-assay potency score (higher = more potent) is on record?
A: Its sensor-assay potency score (higher = more potent) is -0.956.

molecular target: LONP1; test: as above; conditions: shRNA

Q: How did the sensor-assay potency score (higher = more potent) turn out when TAACACCTTCTCCACTTGCTTC was run?
A: The sensor-assay potency score (higher = more potent) was -1.18.

Q: Which sensor-assay potency score (higher = more potent) does the source give for TTTCCGTAACACCTTCTCCACT here?
A: The sensor-assay potency score (higher = more potent) was -1.42.

Q: Which sensor-assay potency score (higher = more potent) does the source give for ATCTGCAGCACTGACTCCCTGT here?
A: Its sensor-assay potency score (higher = more potent) is -0.477.

Q: Which sensor-assay potency score (higher = more potent) does the source give for TGAAGCGGAAGTACTCTCGGTT here?
A: The sensor-assay potency score (higher = more potent) was -0.124.

Q: For TAGAAGTCCTTCTTGTTCTCGG, which sensor-assay potency score (higher = more potent) is on record?
A: Its sensor-assay potency score (higher = more potent) is 0.532.

Q: How did the sensor-assay potency score (higher = more potent) turn out when AAACACTGGATGATCTTCCCGG was run?
A: The sensor-assay potency score (higher = more potent) was 0.233.

Q: How did the sensor-assay potency score (higher = more potent) turn out when TCTCTCTTTAGAAAGACGCCGA was run?
A: Its sensor-assay potency score (higher = more potent) is -0.565.

Q: Which sensor-assay potency score (higher = more potent) does the source give for ATCCTTGTCGTCCTTCTCCAGG here?
A: Its sensor-assay potency score (higher = more potent) is -1.37.

Q: TCGTCGATGAGGATCAGGGGGT was tested. Which sensor-assay potency score (higher = more potent) did it give?
A: Its sensor-assay potency score (higher = more potent) is -0.954.

Q: How did the sensor-assay potency score (higher = more potent) turn out when TTCAAGGCAATGATGTCCCGGA was run?
A: The sensor-assay potency score (higher = more potent) was -0.021.

Q: How did the sensor-assay potency score (higher = more potent) turn out when TTCAAATTCCTTCTTCAGCAGG was run?
A: The sensor-assay potency score (higher = more potent) was -0.339.
